# About 410 targets per protein were measured; listed, in parts, are those with the strongest signals and a random draw of the rest.
# Tests used:
# Experiment in all cases: glycan array binding signal (z-score within array); higher = stronger binding
# Details in all cases: glycan notation: IUPAC condensed, linker removed
# [1] = test system: Gal(a1-3)Gal(b1-4)GlcNAc(b1-6)GalNAc
# How it was run: (§1)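 The Consortium for Functional Glycomics database supplied 3228 glycan arrays, of which those lacking an available protein sequence were dropped. The binding signal, a within-array Z-score, was averaged across arrays of the same protein sequence and across linkers. Negative scores can be read as non-binding.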
# Gal(a1-6)Glc = test system: Gal(a1-6)Glc
# How it was run: as §1
# Gal(b1-3)Gal(b1-4)GlcNAc = test system: Gal(b1-3)Gal(b1-4)GlcNAc
# How it was run: as §1
# Gal(a1-4)Gal(b1-4)Glc = test system: Gal(a1-4)Gal(b1-4)Glc
# How it was run: as §1
# Gal(a1-4)GlcNAc = test system: Gal(a1-4)GlcNAc
# How it was run: as §1
# Gal(b1-3)GalNAc(b1-3)Gal = test system: Gal(b1-3)GalNAc(b1-3)Gal
# How it was run: as §1
# [2] = test system: Gal(b1-3)GalNAc(b1-4)Gal(b1-4)Glc
# How it was run: as §1
# Gal(b1-3)GalNAc = test system: Gal(b1-3)GalNAc
# How it was run: as §1
# [3] = test system: Gal(a1-3)Gal(b1-4)[Fuc(a1-3)]GlcNAc(b1-2)Man(a1-3)[Gal(a1-3)Gal(b1-4)[Fuc(a1-3)]GlcNAc(b1-2)Man(a1-6)]Man(b1-4)GlcNAc(b1-4)GlcNAc
# How it was run: as §1
# [4] = test system: Gal(a1-3)Gal(b1-4)[Fuc(a1-3)]GlcNAc
# How it was run: as §1
# Gal(a1-3)Gal(b1-4)GlcNAc = test system: Gal(a1-3)Gal(b1-4)GlcNAc
# How it was run: as §1
# [5] = test system: Gal(b1-3)GalNAc(a1-3)[Fuc(a1-2)]Gal(b1-4)GlcNAc
# How it was run: as §1
# [6] = test system: Gal(b1-3)GalNAc(a1-3)[Fuc(a1-2)]Gal(b1-4)Glc
# How it was run: as §1
# Gal(a1-3)Gal = test system: Gal(a1-3)Gal
# How it was run: as §1
# Gal(a1-4)Gal(b1-4)GlcNAc = test system: Gal(a1-4)Gal(b1-4)GlcNAc
# How it was run: as §1
# Gal(b1-2)Gal = test system: Gal(b1-2)Gal
# How it was run: as §1
# [7] = test system: Gal(b1-3)GalNAc(b1-4)[Neu5Gc(a2-3)]Gal(b1-4)Glc
# How it was run: as §1
# [8] = test system: Gal(b1-3)GalNAc(b1-3)Gal(a1-4)Gal(b1-4)Glc
# How it was run: as §1
# [9] = test system: Gal(a1-3)Gal(b1-4)GlcNAc(b1-3)GalNAc
# How it was run: as §1
# [10] = test system: Gal(a1-3)[Gal(a1-4)]Gal(b1-4)GlcNAc
# How it was run: as §1
substance,measurement,setting,value
"Wza (Escherichia coli), P0A930",glycan array binding signal (z-score),[1],3.84
same,glycan array binding signal (z-score),Gal(a1-6)Glc,3.12
same,glycan array binding signal (z-score),Gal(b1-3)Gal(b1-4)GlcNAc,3.02
Epa22,glycan array binding signal (z-score),Gal(a1-4)Gal(b1-4)Glc,-0.375
same,glycan array binding signal (z-score),Gal(a1-4)GlcNAc,10.5
same,glycan array binding signal (z-score),Gal(b1-3)GalNAc(b1-3)Gal,2.8
same,glycan array binding signal (z-score),[2],2.6
same,glycan array binding signal (z-score),Gal(b1-3)GalNAc,1.46
AgI/II Vhelical-GFP (Streptococcus mutans),glycan array binding signal (z-score),[3],-0.151
same,glycan array binding signal (z-score),[4],-0.245
same,glycan array binding signal (z-score),Gal(a1-6)Glc,-0.194
same,glycan array binding signal (z-score),[2],-0.139
"SiiE (Salmonella typhimurium), A0A0H3NVH0",glycan array binding signal (z-score),Gal(b1-3)Gal(b1-4)GlcNAc,-1.51
"SpGH101 (Streptococcus pneumoniae), Q8DR60",glycan array binding signal (z-score),Gal(a1-3)Gal(b1-4)GlcNAc,-0.162
same,glycan array binding signal (z-score),Gal(b1-3)Gal(b1-4)GlcNAc,-0.193
same,glycan array binding signal (z-score),[5],1.71
same,glycan array binding signal (z-score),[6],2.88
same,glycan array binding signal (z-score),Gal(b1-3)GalNAc,8.17
LcI (Legionella pneumophila),glycan array binding signal (z-score),Gal(a1-3)Gal,-0.38
same,glycan array binding signal (z-score),Gal(a1-4)Gal(b1-4)GlcNAc,-0.363
same,glycan array binding signal (z-score),Gal(b1-2)Gal,4.02
"MIC3-MAR1b (Eimeria tenella), B6VCV4",glycan array binding signal (z-score),[7],-0.47
Actinohivin (Actinomycete K97),glycan array binding signal (z-score),Gal(a1-3)Gal(b1-4)GlcNAc,-0.163
same,glycan array binding signal (z-score),[3],0.092
same,glycan array binding signal (z-score),Gal(b1-3)Gal(b1-4)GlcNAc,-0.14
same,glycan array binding signal (z-score),[5],-0.176
"GspB (Streptococcus gordonii), Q939N5",glycan array binding signal (z-score),[8],3.02
"BambL (Burhholderia ambifaria), Q0B4G1",glycan array binding signal (z-score),[9],-0.314
same,glycan array binding signal (z-score),[10],-0.316
same,glycan array binding signal (z-score),Gal(b1-2)Gal,-0.304
same,glycan array binding signal (z-score),[6],-0.278
AgI/IIC123-GFP (Streptococcus mutans),glycan array binding signal (z-score),Gal(a1-4)GlcNAc,0.706
